High-throughput results as filed in PubChem BioAssay.
Hits are enriched below; roughly 8% of the tested compounds scored in any of these assays.
Lassa entry inh: qHTS for Inhibitors of binding or entry into cells for Lassa Virus; Lassa virus pseudotype entry inhibition, cell reporter; Potency, µM (titrated, usually from 37.9 µM), for the others: top-dose activity change, negative = inhibition, usual class: inhibitors; 300,000 compounds, 1.2% hits; AID 540256, 2011; calls by dose curve; tested in HEK293 cells; note: potency is the fitted concentration of half-maximal effect; % is set by controls: 0 for no effect and ±100 for the full control effect; nearly all actives have a fitted effect of over 50% in size
HCV inh: qHTS Assay for Inhibitors of Hepatitis C Virus (HCV). 340,000 compounds, 3.4% hits. Huh7.5.1 HCVcc-Cre infection, luciferase reporter, 44 h. Potency, µM (titrated, usually from 41.8 µM), for inactives: at the top dose activity change, negative = inhibition, most hits filed as inhibitors; active = well fitted inhibition curve with a large enough effect; inconclusive = small, poorly fitted or top-dose-only effect, or another doubt; inactive = no such curve, though single readings can be large or run the other way; note: potency is the fitted concentration of half-maximal effect; % is set by controls: 0 for no effect and ±100 for the full control effect
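Compounds are dispensed onto cells plated 4 h earlier at 1,000 per well, with HCVcc-Cre virus (about 0.5 moi) added next. Following 44 h of culture, luminescent signal is measured for 15 sec after 15 min with substrate at room temperature.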
MARV entry inh: qHTS for inhibitors of binding or entry into cells for Marburg Virus | Marburg virus pseudotyped entry inhibition, cell reporter | 300,000 compounds, 1.8% hits | Potency, µM (doses to about 37.8 µM), inactives show at the highest dose activity change, negative = inhibition, actives largely listed as inhibitors | AID 540276, 2011; calls by dose curve; tested in HEK293 cells; note: potency is the fitted concentration of half-maximal effect; % is set by controls: 0 for no effect and ±100 for the full control effect
SARS PLpro yeast: qHTS of Yeast-based Assay for SARS-CoV PLP; AID 485353, 2010; S. cerevisiae expressing SARS-CoV PLpro, growth rescue; 330,000 compounds, 0.19% hits; Potency, µM (titrated, usually from 32.9 µM), for inactives: at the top dose activity, positive = growth rescue, hits mostly activators; calls by dose curve; note: potency is the fitted concentration of half-maximal effect; 0% is about no effect; nearly all actives have a fitted effect of over 55% in size
HCMV antiviral: qHTS Assay for inhibitors of the human cytomegalovirus (HCMV); 410,000 compounds, 4.5% hits; HFF cells, HCMV-luciferase reporter, 72 h; active compounds read low; AID 1259415, 2018; activity change, negative = inhibition, % at 57.5 µM; in the data active = activity change below about -60%; inconclusive = no clear call, values can overlap the other calls; inactive = above about -39%; note: % is set by controls: 0 for no effect and ±100 for the full control effect
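HFF cells seeded 16 h at 37C, treated with compounds, infected with luciferase-reporter HCMV at MOI 1 PFU/cell; luciferase read at 72 h post infection, normalized to buffer-only and Salinomycin controls.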
FMDV inh: High Throughput Screening for Foot and Mouth Disease Virus Antivirals; FMDV antiviral cell-based qHTS; Potency, µM (series often up to 57.9 µM), without a hit: top-dose activity change, negative = inhibition, actives largely listed as inhibitors; 410,000 compounds, 1.2% hits; calls by dose curve; tested in HEK293T cells; note: read-out not given here; potency is the fitted concentration of half-maximal effect; % is set by controls: 0 for no effect and ±100 for the full control effect; nearly all actives have a fitted effect of over 45% in size
* hit, by the source's call; ? = inconclusive; . = not tested or not shown; [ ] = dose if it differs, or a comment.

SMILES | Lassa entry inh | HCV inh | MARV entry inh | SARS PLpro yeast | HCMV antiviral | FMDV inh
COc1cc(Nc2ncc3c(n2)CCN(Cc2cccc(C)c2)C3)cc(OC)c1 | -18%[46.1 µM] | . | . | . | -9 | -3%
O=C(NCCO)c1cn(C2CCN(Cc3c(F)cccc3Cl)CC2)nn1 | . | . | . | . | . | -19%
COc1ccccc1N1CCN(Cc2nc(-c3ccc(F)cc3)oc2C)CC1 | . | 22µM* | . | 23% | -12 | ?
COCCCNCCOCCSc1ccc(Cl)cc1 | 10% | ? | ? | -16% | ? | -7%
COC(=O)C(N)Cc1ccc(O)c(O)c1 (stereo not drawn) | 14% | -4% | 10% | 1% | 10 | 1%
Cn1cccc1/C=C1\CC(C(C)(C)C)C/C(=C\c2cccn2C)C1=O (stereo not drawn) | -20% | 2.5µM* | ? | 5% | -25 | -20%
CC(NCC(O)c1ccc([N+](=O)[O-])cc1)C12CC3CC(CC(C3)C1)C2 (stereo not drawn) | ? | -27% | ? | -2% | ? | ?
COc1ccc(/C=N\NC(=O)c2ccccc2)cc1COc1ccccc1 | ? | -15% | -30% | 3% | 37 | -8%
Cc1ccc(NS(=O)(=O)c2ccc3c(c2)oc(=O)n3C)cc1C | -2% | ? | 2% | -2% | -101* | 15%
CCN(CC)c1ccc(NC(=S)Nc2ccc(F)cc2)cc1 | -10% | 11µM* | ? | -4% | 47 | 15%
COc1ccc(CC2(CO)CCN(Cc3cnn(-c4ccccc4)c3)CC2)cc1 | -5% | ? | ? | 0% | -33 | ?
CC(=O)Nc1sc(N/N=C\c2ccccc2Cl)nc1-c1cccs1 | 0% | -18% | -16% | 14% | -83* | 20%
O=C(Nc1ccc(S(=O)(=O)N2CCc3ccccc32)cc1)c1ccco1 | 7.3µM* | 8.9µM* | -21% | 4% | -81* | ?
CC1Sc2ccc(S(=O)(=O)N3CCC(C(=O)Nc4cccc(Cl)c4)CC3)cc2NC1=O (stereo not drawn) | ? | 3.2µM* | ? | -2% | -100* | 20µM*
CN(C)c1ccc(-c2cncnc2NCc2ccccc2)cc1 | . | . | . | . | . | -19%
O=C(Nc1ccc(S(=O)(=O)NC2=NCCCCC2)cc1)c1ccc(C(F)(F)F)cc1 | . | ? | . | 1% | -67* | ?
O=S(=O)(c1cccs1)N1CCC(CO)(Cc2ccc(Cl)cc2)CC1 | ? | ? | 7.9µM* | -2% | 21 | ?
COc1cc(=O)n2c(c1C(=O)N(C)Cc1nonc1C)CCN(Cc1ccccc1F)CC2 | . | . | . | . | . | -7%
CCOCCCNC(=O)c1ccc2c(c1)ncn2-c1ccc(C)cc1C | ? | -3% | -3%[46.1 µM] | -1% | -29 | -15%
COc1cc(C[C@@H]2C(=O)OC[C@H]2Cc2ccc(OC)c(OC)c2)ccc1O | . | ? | . | 2% | -90* | 20µM*
CN(CC(O)COC(c1ccccc1)c1ccccc1)C1CCCCC1 (stereo not drawn) | ? | -14% | ? | -2% | ? | -24%
Cc1ccc(S(=O)(=O)Nc2cccc(-c3cn4cccc(C)c4n3)c2)cc1 | -6%[46.1 µM] | . | . | . | -14 | 75%
Cc1ccc2[nH]c3c(c2c1)CCCC3=O | 14% | 10µM* | -18%[46.1 µM] | -6% | 145 | 33%
CCCOc1cccc(C(=O)N(Cc2ccccc2)C2CCS(=O)(=O)C2)c1 (stereo not drawn) | ? | 14% | ? | 0% | -66* | -20%
CN1CCN(c2ccc([N+](=O)[O-])cc2C(=O)c2ccc(Br)cc2)CC1 | ? | -24% | ? | -4% | ? | -22%
O=C(CCSc1nc(-c2ccco2)cc(C(F)(F)F)n1)Nc1cccc(O)c1 | -9%[46.1 µM] | . | -3%[46.1 µM] | . | -32 | ?
Cc1ccccc1NC(=O)c1cccc2nc3ccccc3nc12 | -5% | ? | -1%[46.1 µM] | -5% | -73* | -28%
CCOc1ccccc1C(=O)Nc1cccc(-c2ccc3nncn3n2)c1 | ? | ? | 7.1µM* | -5% | ? | -29%
